Assay outcomes from PubChem BioAssay.
CYP2C19 inhib: blockers of cytochrome P450 2C19 activity – biochemical, luminescence, ADME assay, primary screen. CYP2C19 Supersomes, luciferin-H EGE luminescence, 30 min. P33261. inhibition, % at 5 µM. AID 778, 2007. 21% of 96,000 active;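 active means CYP2C19 inhibition above a set limit at 5 µM in the primary screen, cut at about 50% in these data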
CYP2C19 act: human CYP2C19 activators, primary screen, biochemical, luminescence; Cytochrome P450 2C19 (Homo sapiens), P33261; recombinant CYP2C19, luciferin-H EGE luminescence; hits give high values; 0 = fully inhibited enzyme, 1 = untreated enzyme; activation factor at 5 µM; AID 1025, 2008; 96,000 tested, under 10 active;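 active means activation factor of at least 2 at 5 µM in the primary screen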
Cav3 T inh: Cav3.2 calcium influx blockers – cell-based, Fluo-4 calcium fluorescence, FDSS, MLSMR library, primary screen; Voltage-dependent T-type calcium channel subunit alpha-1H (Homo sapiens), O95180; Cav3.2-expressing cells; hits give low values; B-score at 10 µM; 4% of 100,000 active; AID 449739, 2010;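 active means single-dose well whose peak fluorescence ratio is a statistical outlier from its plate by either plate-standardised score or position-corrected B-score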
CYP2C9 inh: blockers of cytochrome P450 2C9 activity – biochemical, luminescence, ADME assay, primary screen; inhibition, % at 5 µM; 20% of 96,000 active; CYP2C9 Supersomes, luciferin-H conversion; P11712; AID 777, 2007;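 active means blocking of liver enzyme CYP2C9 beyond about 50% at 5 µM, limit read from the data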
CYP2C9 act: human CYP2C9 activators, primary screen, biochemical, luminescence | 1.4% of 96,000 active | Cytochrome P450 2C9 (Homo sapiens), P11712 | AID 1024, 2008 | activation factor at 5 µM | recombinant CYP2C9, luciferin-H conversion; hits give high values; factor 1 = untreated enzyme, 0 = blocked;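 active means activation factor of 2 or more for CYP2C9 at a 5 µM dose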
Large screens that a line does not name were inactive. A selection: hits, their analogues and other compounds. The true share with any hit is near 27%.

Cc1c(Cl)cccc1NC(=O)CSc1nnc(CCNC(=O)OC(C)(C)C)o1	CYP2C19 inhib 78, CYP2C9 inh 68
CCOC(=O)CS(=O)(=O)c1ccc2ccccc2c1	CYP2C19 inhib 87.4, CYP2C9 act 2.9
COc1ccc(S(=O)(=O)NCc2ccc3c(c2)cc(C)n3C)cc1	CYP2C19 inhib 75.8
CCOC(=O)c1cc(C)n(-n2cnnc2)c1C	none
Cc1ccc(SCC(=O)Nc2ccc(-c3nnc(-c4ccco4)o3)cc2)cc1	CYP2C9 inh 90
Cc1cc(OCCCn2ccnc2)cc(C)c1Cl	CYP2C19 inhib 100, CYP2C9 inh 97
CCOc1cccc2cc(C(=O)N3CCc4ccccc43)c(=O)oc12	CYP2C9 act 2.4
CN=Cc1sc2ccccc2c1O	none
Cc1cc2cc(CCNC(=O)c3ccc(Br)o3)c(=O)[nH]c2cc1C	none (no result: Cav3 T inh)
COc1ccccc1-n1cnc2cc(NS(=O)(=O)c3ccc(Br)cc3)ccc21	CYP2C19 inhib 98.4, CYP2C9 inh 99.4
NC(=O)c1oc2ccccc2c1NC(=O)C1CCCCC1	CYP2C9 act 2.7
CC(=O)c1ccc(-n2nnnc2SCC(=O)NNC(=O)c2ccco2)cc1	none
COc1ccc(-c2noc(CN3CCOCC3)n2)cc1OC	none
Cc1cc(Nc2ccccc2)nn1C(=O)c1ccc(Cl)cc1	CYP2C9 inh 55 (no result: Cav3 T inh)
OCC[C@H]1C[C@H](O)[C@@H](O)[C@]2(CCCO2)O1	none (no result: CYP2C19 inhib, CYP2C19 act, CYP2C9 inh, CYP2C9 act)
CN(C)c1cccc(NC(=O)Cc2ccc(F)cc2)c1	CYP2C19 inhib 98, CYP2C9 inh 62
COc1ccc(-c2oc3ccc(-c4ccc5c(c4)OCO5)cc3c2-c2ccc(OC)nc2)cc1	none (no result: CYP2C19 inhib, CYP2C19 act, CYP2C9 inh, CYP2C9 act)
COc1ccc(CNC(=O)C(c2ccco2)N(Cc2ccccc2)C(=O)Cc2cccs2)cc1 (configuration not stated)	none (no result: CYP2C19 inhib, CYP2C19 act, CYP2C9 inh, CYP2C9 act)
CCCc1ccccc1OCCNC(C)=O	none (no result: Cav3 T inh)
O=C(OC1CCc2ccccc2C1=O)c1ccccc1O (configuration not stated)	CYP2C19 inhib 82, CYP2C9 inh 90
O=C(c1ccccc1)N1CCN(Cc2ccccc2Br)CC1	CYP2C19 inhib 97.9, CYP2C9 inh 75.8
Cc1cccc(C)c1N1C(=O)C2ON(c3ccccc3)C(c3ccncc3)C2C1=O (configuration not stated)	CYP2C19 inhib 100, CYP2C9 inh 100
CCOC(=O)c1cnc(SCc2ccc(C)cc2)nc1N	none
Cc1ccccc1OCCCC(=O)Nc1ccc2c(c1)OCO2	CYP2C19 inhib 63
O=C(NCc1ccc2c(c1)OCO2)c1cccc([N+](=O)[O-])c1	CYP2C19 inhib 89.0
O=C(NCC1CCCO1)c1ccc(S(=O)(=O)N2CCC(c3nc4ccc(Cl)cc4[nH]3)CC2)cc1 (configuration not stated)	none (no result: CYP2C19 inhib, CYP2C19 act, CYP2C9 inh, CYP2C9 act)
O=C(NCC1COc2ccccc2O1)C1CCCN(S(=O)(=O)c2cccc3nsnc23)C1 (configuration not stated)	CYP2C19 inhib 54, CYP2C9 inh 61
COc1cccc(OCc2cc(C3Nc4ccccc4C(=O)N3Cc3ccco3)ccc2OC)c1 (configuration not stated)	none (no result: CYP2C19 inhib, CYP2C19 act, CYP2C9 inh, CYP2C9 act)
O=C(Nc1ncn[nH]1)c1c(Cl)ccc(Cl)c1Cl	CYP2C19 inhib 87.5
N#CCN1CCN(CC(=O)Nc2cccc3ccccc23)CC1	none
Cc1cc(C)cc(OCC(=O)NC2=NCCS2)c1	CYP2C9 act 2.3
CS(=O)(=O)N1CCN(C(=O)c2ccc(Br)s2)CC1	CYP2C19 inhib 94
CCOC(=O)c1c(NC(=O)CN2CCOCC2)sc(C(=O)NC)c1C	none
Cn1c(CC2C(=O)Nc3ccc(Br)cc32)nc2ccccc2c1=O (configuration not stated)	CYP2C9 inh 81.9 (no result: Cav3 T inh)
Cc1cc(N2C(=O)C(=O)/C(=C(/O)c3ccc(F)cc3)C2c2cccc(Br)c2)no1 (configuration not stated)	CYP2C9 inh 61
O=C(CCn1nnc2ccccc21)N1CCC(O)(c2cccc(F)c2)CC1	CYP2C9 inh 52.0
O=C(O)c1ccc(NS(=O)(=O)c2ccc(Cl)cc2)cc1	none
Cc1ccc(NC(=O)CSc2ncc(-c3ccccc3)n2C(=O)c2ccccc2)cc1	CYP2C19 inhib 69, CYP2C9 inh 59
CCOC(=O)c1cc(S(=O)(=O)N2CCN(C(=O)OCC)CC2)cn1C	none
O=C(NCCN1CCOCC1)C1(C(F)(F)F)C/C(=C\Cc2ccccc2)CCCO1 (configuration not stated)	none (no result: CYP2C19 inhib, CYP2C19 act, CYP2C9 inh, CYP2C9 act)
COc1ccc(C2Nc3ccccc3C(=O)N2Cc2ccco2)cc1COc1ccc([N+](=O)[O-])cc1 (configuration not stated)	CYP2C9 inh 96 (no result: Cav3 T inh)
CCOc1cc(/C=C(\C#N)c2[nH]nc(N)c2C#N)ccc1O	CYP2C19 inhib 60
CCCCCCn1c(C)nc2c(c1=O)c1nc3ccccc3nc1n2/N=C/c1ccco1	Cav3 T inh -5.09, CYP2C9 inh 74.5
CCOC(=O)c1cccc(NC(=O)CSc2nnc(-c3cccnc3)n2CC)c1	CYP2C19 inhib 53, CYP2C9 inh 64
CCC(C)[C@@H](NC(=O)OC(C)(C)C)c1nnc(S(=O)(=O)Cc2cccc(C)c2)o1 (some centres not stated)	none
COc1ccc(N2CCN(Cc3cc(=O)oc4ccc(C)cc34)CC2)cc1	none
CN(C)S(=O)(=O)c1ccc(NC(=O)c2ccc(Br)o2)cc1	CYP2C19 inhib 54.2
CCOC(=O)COn1c(=O)c(-c2cccs2)[n+]([O-])c2ccccc21	none
CCCn1c(N2CCN(CC(=O)Nc3ccc4c(c3)OCCO4)CC2)nc2ccccc21	Cav3 T inh -4.5
Cc1ccc(N(C(=O)C2CCCC2)C2C=CS(=O)(=O)C2)cc1C (configuration not stated)	none
CCOC(=O)c1c(-c2ccc(C)o2)csc1NC(=O)CN1CCOCC1	CYP2C19 inhib 54, CYP2C9 inh 72
CC(=O)Nc1ccc(C(=O)CSc2nnnn2C(C)C)cc1	none
CCc1nnc(NC(=O)CSc2nnc(COc3ccc(C)cc3)n2-c2ccccc2)s1	none
Clc1ccc(CSc2nc3ccncc3[nH]2)cc1	CYP2C19 inhib 97.8, CYP2C9 inh 88.8
Cc1cc(C)n(C(=O)CCCCCCCCC(=O)n2nc(C)cc2C)n1	CYP2C19 inhib 71, CYP2C9 inh 58
